Experimental findings from PubChem BioAssay (Tox21) are described below.

Records with an inconclusive call do not appear. A number with no mark means an inactive call. Calls of active or inactive are those of the source. The call rests on the fitted dose curve; in most records, active means well fitted activation curve with a large enough effect in the signal ratio in the repeat runs (not every such curve was filed as active); inconclusive means weak or mixed curves, or effect the other way; inactive means flat fitted curve, though single readings scatter; the % refers to the signal ratio.
On the % scale 0 is the no-effect control and ±100 the full control effect.

Bile acid receptor (Homo sapiens), sequence (Q96RI1 whole entry, looked up): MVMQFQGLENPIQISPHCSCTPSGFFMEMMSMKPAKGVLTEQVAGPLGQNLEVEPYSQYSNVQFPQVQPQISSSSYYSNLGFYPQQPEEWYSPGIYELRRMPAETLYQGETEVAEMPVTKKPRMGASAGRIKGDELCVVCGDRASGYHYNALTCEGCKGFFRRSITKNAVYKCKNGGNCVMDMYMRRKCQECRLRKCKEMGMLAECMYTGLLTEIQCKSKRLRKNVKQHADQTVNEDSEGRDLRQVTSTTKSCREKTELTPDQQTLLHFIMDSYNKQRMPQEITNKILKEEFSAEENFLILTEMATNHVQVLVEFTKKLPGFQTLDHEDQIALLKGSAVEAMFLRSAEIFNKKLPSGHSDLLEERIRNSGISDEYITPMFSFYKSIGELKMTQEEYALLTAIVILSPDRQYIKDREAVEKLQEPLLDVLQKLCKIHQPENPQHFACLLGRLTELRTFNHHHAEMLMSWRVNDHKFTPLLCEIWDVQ

For the assay, the target named is Bile acid receptor (Homo sapiens) (UniProt Q96RI1). Description: qHTS assay to identify small molecule agonists of the farnesoid-X-receptor (FXR) signaling pathway (AID 743220). The conditions noted are these: HEK293T FXR-UAS-bla, beta-lactamase FRET ratio, 16 h; series mostly up to 62.6 µM; activation: at the top concentration. From the text:
National Center for Advancing Translational Sciences [NCATS]
NIH Chemical Genomics Center [NCGC]
U.S. Environmental Protection Agency [EPA]
National Institutes of Environmental Health Sciences [NIEHS]
National Toxicology Program [NTP]
U.S. Food and Drug Administration [FDA]
The farnesoid-X-receptor (FXR), a nuclear hormone receptor, is highly expressed in liver, intestine, kidney and adrenal cortex. Natural ligands of FXR are the bile acids (Cholic acid, Chenodeoxy cholic acid etc). FXR is an important regulator of diverse metabolic pathways, including the bile acid homeostasis, lipid and glucose metabolisms. FXR regulates the expression of target genes by binding either as a monomer or as a heterodimer with the retinoid X receptor (RXR). Numerous studies have reported that FXR exerts protective function during cholestasis, diabetes, liver regeneration, and cancer. To identify compounds that activate FXR signaling, GeneBLAzer FXR-UAS-bla HEK 293T cell line (Invitrogen, Carlsbad, CA) containing a beta-lactamase reporter gene under the control of a UAS response element was used to screen the Tox21 10K compound library.
Tox21 Assay Protocol Summary:
FXR-bla cells were dispensed at 5000 cells/5uL/well in 1536-well black wall/clear bottom plates using a Multidrop Combi (Thermo Fisher Scientific, Waltham, MA) dispenser. After the assay plates were incubated at 37C and 5% CO2 for 5 h, 23 nL of compounds dissolved in DMSO, positive controls or DMSO only was transferred to the assay plate by a Pintool station (Kalypsys, San Diego, CA). The assay plates were incubated at 37C for 16 h. After 1 uL of LiveBLAzerTM B/G FRET substrate was added using a Bioraptr Flying Reagent Dispenser (FRD) workstation (Beckman Coulter, Indianapolis, IN), the plates were incubated at room temperature for 2 h, and fluorescence intensity was measured by an Envision plate reader (PerkinElmer, Shelton, CT).
(Quantitative high-throughput screening tests each substance at several concentrations.)
On to `O=Cc1ccccc1`, for which the “activation” value is -3.77% [at 81.1 µM].

Regarding `Brc1ccc(Oc2ccc(Br)cc2Br)c(Br)c1`, the “activation” value was -0.22%.

For the compound `Clc1cc(Cl)c(-c2cc(Cl)c(Cl)cc2Cl)cc1Cl`, the “activation” value was -0.53%.

Take `Clc1ccc(C(c2ccc(Cl)cc2)C(Cl)Cl)cc1`: the Potency result is “inactive”.

Turning to `Nc1ccc(Cl)cc1C(=O)c1ccccc1F`, the “activation” value was 1.4%.

In the case of `CCN(CC)C(=O)N[C@@H]1C=C2c3cccc4[nH]cc(c34)C[C@@H]2N(C)C1`, the “activation” value is -1.11%.

With `COC(=O)c1ccccc1S(=O)(=O)NC(=O)Nc1nc(C)nc(OC)n1`, the “activation” value is 0.183%.

Take `N#Cc1sc2c(=O)c3ccccc3c(=O)c=2sc1C#N`: the “activation” value is 1.87%.

For the compound `CC(C)C(Br)C(=O)NC(N)=O` (stereo not given), the “activation” value is -0.148%.

On to `CN1C2CCC(C)(C)C1CC(OC(=O)C(O)(c1cccs1)c1cccs1)C2` (stereo not given), for which the “activation” value is -0.345%.

Regarding `CCC(C)c1cccc(C(C)CC)c1O` (stereo not given), the “activation” value is 0.0006%.

On to `O=C1C2(Cl)C3(Cl)C4(Cl)C(Cl)(Cl)C5(Cl)C3(Cl)C1(Cl)C5(Cl)C24Cl` (stereo not given), for which the “activation” value is -1.25%.

In the case of `CCOC(=O)Cc1ccccc1`, the “activation” value is -0.175%.

For `FC(F)C(F)(F)OCC(Cn1cncn1)c1ccc(Cl)cc1Cl` (stereo not given), the “activation” value was -1.55%.

Turning to `Oc1cc(Cl)c(Cl)c(Cl)c1Cl`, the “activation” value was -5.14%.

`COC(=O)N(OC)c1ccccc1COc1ccn(-c2ccc(Cl)cc2)n1`: the “activation” value was -0.855%.

Turning to `N#CSCc1ccccc1`, the “activation” value was -2.6% [at 81.1 µM].

Take `C[C@]12Cc3cn[nH]c3C[C@@H]1CC[C@@H]1[C@@H]2CC[C@@]2(C)[C@H]1CC[C@]2(C)O`: the “activation” value was -0.649%.

`O=C(Cl)c1ccccc1F`: the “activation” value was -0.576%.

For the compound `CC[N+]1(CC)CCC(OC(=O)C(O)(c2ccccc2)c2ccccc2)C1` (stereo not given), the “activation” value is 3.38%.

`COP(=O)(OC)O/C(=C\Cl)c1cc(Cl)c(Cl)cc1Cl`: the “activation” value is 0.334%.

Consider `Cc1cc(C2CC2)nc(Nc2ccccc2)n1`, for which the “activation” value is -0.057%.

In the case of `CCO/N=C(\CC)C1=C(O)CC(c2c(C)cc(C)cc2C)CC1=O` (stereo not given), the “activation” value was 3.63% [at 81.1 µM].

Take `O=c1[nH]c2cc(Cl)ccc2n1C1CCNCC1`: the “activation” value is 3.57%.

Regarding `CC[C@]1(O)CC[C@H]2[C@@H]3CCC4=CCCC[C@@H]4[C@H]3CC[C@@]21C`, the “activation” value is -1.1%.

On to `Brc1cccc(-c2ccccc2)c1`, for which the “activation” value was 0.914% [at 81.1 µM].

In the case of `Cc1c([N+](=O)[O-])cc2c(c1[N+](=O)[O-])C(C)(C)CC2(C)C`, the “activation” value is -0.285%.

Take `ClCBr`: the “activation” value is 0.0823% [at 81.1 µM].

Consider `BrCC(Br)(Br)Br`, for which the “activation” value was -2.11% [at 81.1 µM].

Regarding `Cc1cc2c3c(c1)C(c1ccccc1)=N[C@@H](NC(=O)c1ccncc1)C(=O)N3CC2`, the “activation” value is 0.533%.

With `CCOP(=O)(OCC)Oc1cc(C)nc(C(C)C)n1`, the “activation” value is 1.26% [at 81.1 µM].

As for `O=S1(=O)OCC2C(CO1)C1(Cl)C(Cl)=C(Cl)C2(Cl)C1(Cl)Cl` (stereo not given), the “activation” value is -2.58%.

As for `O=[N+]([O-])c1cccc2cccc([N+](=O)[O-])c12`, the “activation” value was -0.46% [at 81.1 µM].

With `S=C=Nc1ccccc1`, the “activation” value was -0.154% [at 81.1 µM].

As to `CC#C[C@]1(O)CC[C@H]2[C@@H]3C[C@H](C)C4=CC(=O)CC[C@]4(C)[C@H]3CC[C@@]21C`, the “activation” value is -2.29%.

`CC(C)c1c(CN(C)C(C)Cc2ccccc2)n(C)n(-c2ccccc2)c1=O` (stereo not given): the “activation” value is 3.92%.

On to `CCCCCCC[CH2][Sn]([Cl])([Cl])[CH2]CCCCCCC`, for which the “activation” value was -5.05%.

`Cc1cnc2c(C(=O)O)c(Cl)ccc2c1`: the “activation” value was 0.406%.

With `CC(Cc1ccccc1)N(C)Cc1ccco1` (stereo not given), the “activation” value is 1.08%.

With `O=c1c2ccccc2c(=O)c2c1cc(Cl)c1[nH]c3c([nH]c12)c(Cl)cc1c(=O)c2ccccc2c(=O)c13`, the “activation” value was 1.42%.
